Test results as given in the supplement of paper PMC10849652.
Of roughly 8,800 targets only a part is listed; those with a hit were picked by preference. About 0.5% of all pairs of compound and target were hits.

How the values were obtained:
Assay in all cases: log2 fold change, soluble protein after heating vs DMSO (PISA); higher = thermal stabilisation; K562 lysate, 10 uM; active = over 0.2 and 3.5 SD of the protein, either way, in both replicates (recomputed)
[1] = compound: C#Cc1cccc(Nc2ncnc3cc(OCCOC)c(OCCOC)cc23)c1 [erlotinib]
In short: (§1)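 Quantification was by TMTpro 16plex LC-MS/MS with equalised channel sums, applied to the supernatant after 21,000xg for 90 min. Samples were crude K562 extract at 1 mg/mL protein in PBS pH 7.4 with 1 mM MgCl2, treated with 10 μM compound for 30 min, heated for 3 min across 48°C-58°C, pooled and brought to 0.5% NP-40 at 4°C. Values are log-two fold changes in thermal stability relative to solvent controls, from duplicates.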

[2] = compound: C/C(=N\NC(=O)C1=CC(=CC=C1)S(=O)(=O)N2CCOCC2)/C3=C(C=CC(=C3)Cl)O
In short: as §1

[3] = compound: C1=CC(=CC=C1C2=NC3=C(N2)C=C(C=C3)C(=O)N)OC4=CC=C(C=C4)Cl
In short: as §1

[4] = compound: C1=CC2=C(C=CC(=C2)/C=C\3/C(=O)NC(=NCC4=CC=CS4)S3)N=C1
In short: as §1

[5] = compound: C1=CC2=NC=CN=C2C=C1/C=C/3\C(=O)NC(=O)S3
In short: as §1

[6] = compound: C1=CC=C(C=C1)C2=NC(=C(N2)C3=CC=NC=C3)C4=CC(=C(C=C4)Cl)O
In short: as §1

[7] = compound: C1=CC=C2C(=C1)C3=NNC4=CC=CC(=C43)C2=O
In short: as §1

[8] = compound: C1CCN(C1)C(=O)NC2=CC=CC(=C2)NC3=NC=C(C(=N3)NCCC4=CN=CN4)Br
In short: as §1

[9] = compound: C1CN(CCC1(CC2=CC=C(C=C2)Cl)N)C3=NC=NC4=C3C=CN4
In short: as §1

[10] = compound: C1COCCN1CCN2C3=CC=CC=C3N=C2NC(=O)C4=CC(=CC=C4)[N+](=O)[O-] [IRAK-1-4 Inhibitor I]
In short: as §1

[11] = compound: C=CC(=O)N1CCC[C@@H](n2nc(-c3ccc(Oc4ccccc4)cc3)c3c(N)ncnc32)C1 [ibrutinib]
In short: as §1

[12] = compound: CC(=O)c1cnc2ccc(-c3cc(Cl)c(O)c(Cl)c3)nc2c1N[C@H]1CC[C@H](CN(C)C)CC1
In short: as §1

[13] = compound: CC(C)(C)Cn1c(N)nc2ccc(-c3[nH]c(C(C)(C)C)nc3-c3ccc(F)cc3)nc21 [ralimetinib]
In short: as §1

[14] = compound: CC(C)(O)CC(=O)NCCn1ccc2ncnc(Nc3ccc(Oc4cccc(C(F)(F)F)c4)c(Cl)c3)c21
In short: as §1

[15] = compound: CC(C)C1=C2N=C(C=C(N2N=C1)NCC3=CC=CC=C3)NCCCCCCN
In short: as §1

[16] = compound: CC1=C(C(CC(=O)N1)C2=CC=C(C=C2)C(F)(F)F)C(=O)NC3=C(C=C4C(=C3)C=NN4)F
In short: as §1

[17] = compound: CC1=C(C2=C(C=C1)C(=O)C3=CC=CC=C3N2CCCN)C
In short: as §1

[18] = compound: CC1=C(C=C(C=C1)NC(=O)C2=CC(=CC=C2)C(C)(C)C#N)NC3=CC4=C(C=C3)N=CN(C4=O)C
In short: as §1

[19] = compound: CC1=C(C=C(C=C1)NC(=O)C2=CC(=CC=C2)N(C)C)NC(=O)C3=CC=C(C=C3)O
In short: as §1

[20] = compound: CC1=CC=C(C=C1)SC2=C3C=C(SC3=CN=C2)C(=O)N
In short: as §1

Measured: log2 fold change

MBLAC2 (UniProt Q68D91)
inactive: [1] -0.052 | [2] -0.042 | [3] 0.01 | [4] -0.055 | [5] 0.012 | [6] 0.018 | [7] 0.065 | [8] 0.026 | [9] -0.007 | [10] -0.027 | [11] 0.05 | [12] -0.005 | [13] 0.069 | [14] 0.003 | [15] 0.035 | [16] 0.04 | [17] 0.037 | [18] -0.013 | [19] -0.044 | [20] -0.019

MINK1 (UniProt Q8N4C8)
Sequence of UniProt Q8N4C8 (Q8N4C8 whole entry, looked up): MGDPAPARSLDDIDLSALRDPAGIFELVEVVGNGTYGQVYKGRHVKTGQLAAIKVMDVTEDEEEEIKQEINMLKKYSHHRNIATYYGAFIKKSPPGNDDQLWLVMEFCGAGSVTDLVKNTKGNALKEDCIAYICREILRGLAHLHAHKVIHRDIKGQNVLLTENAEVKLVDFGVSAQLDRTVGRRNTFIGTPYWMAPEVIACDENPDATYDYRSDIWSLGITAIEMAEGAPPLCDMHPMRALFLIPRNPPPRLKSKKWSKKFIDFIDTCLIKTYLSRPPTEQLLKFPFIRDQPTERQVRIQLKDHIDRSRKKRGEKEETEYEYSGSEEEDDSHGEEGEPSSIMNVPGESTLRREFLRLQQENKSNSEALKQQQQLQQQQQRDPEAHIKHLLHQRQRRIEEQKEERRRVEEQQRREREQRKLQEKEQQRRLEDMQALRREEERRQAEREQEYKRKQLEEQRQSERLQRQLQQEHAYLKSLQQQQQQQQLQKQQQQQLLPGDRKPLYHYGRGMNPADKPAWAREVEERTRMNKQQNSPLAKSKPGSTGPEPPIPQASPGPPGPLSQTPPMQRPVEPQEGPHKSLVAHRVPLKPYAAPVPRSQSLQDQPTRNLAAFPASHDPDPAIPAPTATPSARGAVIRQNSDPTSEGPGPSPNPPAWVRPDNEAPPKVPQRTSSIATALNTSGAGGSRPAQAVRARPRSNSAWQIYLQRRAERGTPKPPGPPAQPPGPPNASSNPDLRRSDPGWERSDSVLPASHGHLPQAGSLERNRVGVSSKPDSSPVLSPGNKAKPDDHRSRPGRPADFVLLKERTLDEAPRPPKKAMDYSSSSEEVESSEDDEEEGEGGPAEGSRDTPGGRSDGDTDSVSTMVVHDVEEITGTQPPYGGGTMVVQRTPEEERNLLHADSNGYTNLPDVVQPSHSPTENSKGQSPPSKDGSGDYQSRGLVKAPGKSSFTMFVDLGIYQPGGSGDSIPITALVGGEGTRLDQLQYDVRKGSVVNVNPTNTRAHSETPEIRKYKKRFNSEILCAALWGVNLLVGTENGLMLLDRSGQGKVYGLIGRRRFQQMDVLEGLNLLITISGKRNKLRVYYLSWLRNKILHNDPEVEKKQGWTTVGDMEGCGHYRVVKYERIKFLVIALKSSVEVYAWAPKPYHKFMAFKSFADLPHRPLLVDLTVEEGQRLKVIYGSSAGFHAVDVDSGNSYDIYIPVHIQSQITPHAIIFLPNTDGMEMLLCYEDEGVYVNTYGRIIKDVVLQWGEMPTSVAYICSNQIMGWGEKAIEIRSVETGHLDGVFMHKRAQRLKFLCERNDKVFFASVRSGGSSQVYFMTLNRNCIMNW
inactive: [1] 0.057 | [2] 0.058 | [3] -0.059 | [4] 0.135 | [5] 0.045 | [6] -0.141 | [7] 0 | [8] 0.016 | [9] -0.037 | [10] 0.061 | [11] -0.003 | [12] 0.013 | [13] 0.042 | [14] -0.051 | [15] 0.119 | [16] -0.144 | [17] -0.03 | [18] -0.008 | [19] 0.013 | [20] 0.021

L3HYPDH (UniProt Q96EM0)
inactive: [1] -0.004 | [2] 0.057 | [3] 0.028 | [4] -0.027 | [5] 0.033 | [6] -0.03 | [7] -0.048 | [8] 0 | [9] 0.038 | [10] 0.029 | [11] -0.004 | [12] 0.039 | [13] -0.021 | [14] -0.004 | [15] 0.004 | [16] -0.044 | [17] -0.001 | [18] 0.032 | [19] 0.018 | [20] -0.024

KPNA4 (UniProt O00629)
Sequence of UniProt O00629 (O00629 whole entry, looked up): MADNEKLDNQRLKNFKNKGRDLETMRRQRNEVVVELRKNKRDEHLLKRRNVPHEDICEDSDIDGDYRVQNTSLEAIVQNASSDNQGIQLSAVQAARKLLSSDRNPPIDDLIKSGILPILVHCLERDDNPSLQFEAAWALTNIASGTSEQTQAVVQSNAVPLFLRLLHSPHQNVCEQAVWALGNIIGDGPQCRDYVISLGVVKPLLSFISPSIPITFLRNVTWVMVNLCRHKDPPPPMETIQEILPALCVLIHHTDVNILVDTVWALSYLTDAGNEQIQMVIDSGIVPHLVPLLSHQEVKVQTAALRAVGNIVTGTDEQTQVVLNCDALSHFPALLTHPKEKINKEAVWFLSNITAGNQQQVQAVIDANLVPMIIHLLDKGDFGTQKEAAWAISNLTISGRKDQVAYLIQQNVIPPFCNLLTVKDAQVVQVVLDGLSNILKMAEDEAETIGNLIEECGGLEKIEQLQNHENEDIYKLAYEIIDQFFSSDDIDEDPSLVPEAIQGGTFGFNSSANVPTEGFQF
inactive: [1] -0.015 | [2] -0.037 | [3] 0.046 | [4] 0.022 | [5] -0.014 | [6] -0.013 | [7] -0.007 | [8] -0.045 | [9] -0.012 | [10] 0.038 | [11] -0.037 | [12] -0.047 | [13] -0.024 | [14] 0.002 | [15] 0.019 | [16] 0.003 | [17] 0.019 | [18] 0.019 | [19] 0 | [20] -0.018

MGST3 (UniProt O14880)
Sequence of UniProt O14880 (O14880 whole entry, looked up): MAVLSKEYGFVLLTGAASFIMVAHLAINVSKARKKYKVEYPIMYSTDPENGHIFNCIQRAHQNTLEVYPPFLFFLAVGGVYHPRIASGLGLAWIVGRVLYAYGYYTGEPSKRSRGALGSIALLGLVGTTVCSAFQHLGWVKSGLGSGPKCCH
inactive: [1] 0.007 | [2] 0.011 | [3] 0.008 | [4] 0.022 | [5] 0.011 | [6] -0.021 | [7] -0.054 | [8] -0.009 | [9] -0.035 | [10] 0.019 | [11] 0.06 | [12] -0.004 | [13] 0.041 | [14] -0.046 | [15] -0.009 | [16] -0.004 | [17] -0.03 | [18] 0.042 | [19] 0.006 | [20] -0.025

MAPK14 (UniProt Q16539)
Sequence of UniProt Q16539 (Q16539 whole entry, looked up): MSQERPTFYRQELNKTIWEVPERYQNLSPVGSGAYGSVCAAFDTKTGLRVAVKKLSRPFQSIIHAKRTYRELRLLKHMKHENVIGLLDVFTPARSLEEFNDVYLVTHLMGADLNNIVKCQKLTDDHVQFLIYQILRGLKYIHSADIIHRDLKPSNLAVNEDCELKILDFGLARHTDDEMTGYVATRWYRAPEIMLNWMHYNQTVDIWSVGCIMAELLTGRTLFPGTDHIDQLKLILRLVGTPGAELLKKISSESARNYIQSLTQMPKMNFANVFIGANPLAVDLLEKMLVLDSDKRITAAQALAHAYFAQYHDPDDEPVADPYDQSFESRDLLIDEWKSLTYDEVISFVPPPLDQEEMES
inactive: [1] 0.044 | [2] 0.038 | [3] -0.1 | [4] -0.05 | [5] -0.012 | [7] 0.081 | [8] -0.076 | [9] 0.015 | [10] 0.013 | [11] 0.042 | [12] 0.238 | [14] -0.008 | [15] -0.06 | [16] -0.14 | [17] -0.026 | [19] 0.455 | [20] -0.007
active: [6] 0.82 | [13] 1.16 | [18] 0.88

MAD2L1BP isoform 3 (UniProt Q15013)
inactive: [1] 0.067 | [2] -0.081 | [3] 0.002 | [4] 0.078 | [5] -0.015 | [6] 0.005 | [7] 0.063 | [8] -0.029 | [10] -0.002 | [11] -0.016 | [12] -0.099 | [13] 0.038 | [14] 0.015 | [15] -0.037 | [16] 0.107 | [17] -0.054 | [18] 0.005 | [19] -0.011 | [20] -0.05
active: [9] 0.263

MACROD1 (UniProt Q9BQ69)
Sequence of UniProt Q9BQ69 (Q9BQ69 whole entry, looked up): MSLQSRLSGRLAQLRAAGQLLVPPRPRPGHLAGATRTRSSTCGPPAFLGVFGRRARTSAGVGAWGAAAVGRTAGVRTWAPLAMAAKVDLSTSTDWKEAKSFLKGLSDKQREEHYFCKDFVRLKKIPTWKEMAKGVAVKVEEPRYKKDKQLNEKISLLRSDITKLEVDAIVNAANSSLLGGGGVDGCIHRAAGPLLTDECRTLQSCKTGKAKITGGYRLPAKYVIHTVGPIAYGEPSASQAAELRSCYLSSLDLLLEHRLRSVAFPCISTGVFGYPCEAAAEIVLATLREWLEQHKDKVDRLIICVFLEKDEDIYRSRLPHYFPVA
inactive: [1] 0.025 | [2] 0.017 | [3] 0.009 | [4] 0.02 | [5] 0.283 | [6] -0.005 | [7] -0.074 | [8] 0.131 | [9] -0.002 | [10] 0.081 | [11] 0 | [12] 0.015 | [13] 0.098 | [14] -0.024 | [15] -0.008 | [16] 0.022 | [17] 0.017 | [18] -0.101 | [19] 0.064 | [20] 0.065

MCCC1 (UniProt Q96RQ3)
Sequence of UniProt Q96RQ3 (Q96RQ3 whole entry, looked up): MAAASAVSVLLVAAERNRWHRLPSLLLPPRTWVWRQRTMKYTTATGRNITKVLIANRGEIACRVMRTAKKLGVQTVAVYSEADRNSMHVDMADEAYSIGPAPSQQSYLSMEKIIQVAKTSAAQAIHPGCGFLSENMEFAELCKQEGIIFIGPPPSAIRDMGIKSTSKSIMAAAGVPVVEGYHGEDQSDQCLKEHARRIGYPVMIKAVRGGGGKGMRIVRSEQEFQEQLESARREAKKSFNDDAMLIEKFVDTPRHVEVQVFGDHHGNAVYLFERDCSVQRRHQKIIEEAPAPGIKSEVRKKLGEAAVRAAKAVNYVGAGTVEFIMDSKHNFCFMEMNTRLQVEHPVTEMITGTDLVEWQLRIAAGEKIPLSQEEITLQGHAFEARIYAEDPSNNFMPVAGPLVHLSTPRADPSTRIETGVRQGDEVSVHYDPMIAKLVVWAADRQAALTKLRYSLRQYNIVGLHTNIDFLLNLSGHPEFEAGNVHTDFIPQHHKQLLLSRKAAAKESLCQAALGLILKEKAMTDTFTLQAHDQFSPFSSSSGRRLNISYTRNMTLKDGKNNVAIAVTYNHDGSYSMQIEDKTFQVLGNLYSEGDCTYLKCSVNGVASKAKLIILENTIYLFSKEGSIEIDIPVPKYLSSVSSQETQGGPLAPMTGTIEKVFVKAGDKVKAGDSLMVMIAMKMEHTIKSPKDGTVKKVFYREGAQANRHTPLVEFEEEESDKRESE
inactive: [1] 0.037 | [2] -0.028 | [3] 0.048 | [4] -0.052 | [5] 0.025 | [6] -0.029 | [7] -0.085 | [8] -0.022 | [9] 0.077 | [10] -0.008 | [11] 0.034 | [12] -0.033 | [13] 0.022 | [14] -0.042 | [15] -0.014 | [16] -0.028 | [17] 0.026 | [18] -0.006 | [19] -0.004 | [20] 0.013

MPZL1 (UniProt O95297)
Sequence of UniProt O95297 (O95297 whole entry, looked up): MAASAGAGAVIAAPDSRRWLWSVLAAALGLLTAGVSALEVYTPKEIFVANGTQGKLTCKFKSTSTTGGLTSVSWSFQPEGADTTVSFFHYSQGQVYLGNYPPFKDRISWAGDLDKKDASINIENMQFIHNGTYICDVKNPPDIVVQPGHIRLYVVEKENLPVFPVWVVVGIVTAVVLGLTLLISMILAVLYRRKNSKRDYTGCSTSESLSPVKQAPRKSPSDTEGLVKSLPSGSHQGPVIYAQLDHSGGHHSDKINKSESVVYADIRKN
inactive: [1] -0.057 | [2] 0.068 | [3] -0.036 | [4] 0.003 | [5] -0.042 | [6] 0.017 | [7] -0.005 | [8] 0.015 | [9] -0.04 | [10] 0.015 | [11] 0.01 | [12] -0.008 | [13] -0.01 | [14] 0.022 | [15] -0.035 | [16] -0.006 | [17] 0.003 | [18] 0.02 | [19] -0.035 | [20] -0.036

LPCAT1 (UniProt Q8NF37)
inactive: [1] 0.056 | [2] -0.052 | [3] -0.057 | [4] 0.054 | [5] 0.062 | [6] -0.09 | [7] -0.014 | [8] -0.007 | [9] -0.025 | [10] 0.04 | [11] 0.175 | [12] -0.021 | [13] 0 | [14] -0.142 | [15] -0.036 | [16] 0.066 | [17] -0.011 | [18] 0.003 | [19] -0.016 | [20] -0.019

MAPKAPK2 (UniProt P49137)
Sequence of UniProt P49137 (P49137 whole entry, looked up): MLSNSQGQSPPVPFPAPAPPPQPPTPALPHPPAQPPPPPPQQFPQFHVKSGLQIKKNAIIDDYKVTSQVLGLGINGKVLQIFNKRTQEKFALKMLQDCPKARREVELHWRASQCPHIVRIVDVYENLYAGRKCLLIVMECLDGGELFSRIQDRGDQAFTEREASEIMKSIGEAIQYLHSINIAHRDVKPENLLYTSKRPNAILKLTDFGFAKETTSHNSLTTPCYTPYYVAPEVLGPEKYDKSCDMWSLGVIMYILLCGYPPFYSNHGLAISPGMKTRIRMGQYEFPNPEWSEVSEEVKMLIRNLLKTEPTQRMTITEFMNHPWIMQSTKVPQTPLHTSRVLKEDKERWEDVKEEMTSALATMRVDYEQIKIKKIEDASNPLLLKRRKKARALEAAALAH
inactive: [1] -0.047 | [2] 0.041 | [3] 0 | [4] 0.192 | [5] 0.003 | [6] 0.013 | [7] 0.026 | [8] -0.02 | [9] 0.018 | [10] -0.017 | [11] 0.05 | [13] -0.011 | [14] 0.016 | [15] -0.046 | [16] 0.003 | [17] 0.002 | [18] -0.056 | [19] 0.026 | [20] 0
active: [12] 0.385

MORF4L1 isoform 2 (UniProt Q9UBU8)
Sequence of UniProt Q9UBU8 (Q9UBU8 whole entry, looked up): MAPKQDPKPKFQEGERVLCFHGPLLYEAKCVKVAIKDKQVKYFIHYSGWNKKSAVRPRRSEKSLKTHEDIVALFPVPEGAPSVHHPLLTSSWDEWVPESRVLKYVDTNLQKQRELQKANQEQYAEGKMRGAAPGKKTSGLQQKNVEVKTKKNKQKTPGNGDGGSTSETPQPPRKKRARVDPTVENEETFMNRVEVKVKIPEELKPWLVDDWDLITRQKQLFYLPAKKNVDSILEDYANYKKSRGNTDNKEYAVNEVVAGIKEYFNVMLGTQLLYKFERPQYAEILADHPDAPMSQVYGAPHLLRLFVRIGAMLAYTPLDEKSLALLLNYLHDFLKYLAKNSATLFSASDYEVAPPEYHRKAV
inactive: [1] 0.028 | [2] 0.06 | [3] 0.046 | [4] -0.027 | [5] -0.032 | [6] -0.005 | [7] 0.017 | [8] -0.04 | [9] -0.01 | [10] 0.013 | [11] -0.038 | [12] -0.012 | [13] 0.011 | [14] -0.062 | [15] 0.019 | [16] -0.034 | [17] -0.089 | [18] 0.01 | [19] 0.003 | [20] 0.021

LAGE3 (UniProt Q14657)
Sequence of UniProt Q14657 (Q14657 whole entry, looked up): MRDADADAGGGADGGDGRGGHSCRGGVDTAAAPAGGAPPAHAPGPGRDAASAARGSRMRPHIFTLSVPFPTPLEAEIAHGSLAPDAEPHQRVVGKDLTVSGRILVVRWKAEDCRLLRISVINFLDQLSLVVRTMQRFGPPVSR
active: [2] 0.342
inactive: [1] 0.028 | [3] 0.074 | [4] -0.008 | [5] -0.092 | [6] -0.018 | [7] 0.091 | [8] 0 | [9] 0.022 | [10] 0.06 | [11] 0.047 | [12] 0.002 | [13] 0.012 | [14] 0 | [15] -0.004 | [16] -0.147 | [17] -0.098 | [18] -0.002 | [19] 0.031 | [20] 0.046

MAP2K3 isoform 3 (UniProt P46734)
Sequence of UniProt P46734 (P46734 whole entry, looked up): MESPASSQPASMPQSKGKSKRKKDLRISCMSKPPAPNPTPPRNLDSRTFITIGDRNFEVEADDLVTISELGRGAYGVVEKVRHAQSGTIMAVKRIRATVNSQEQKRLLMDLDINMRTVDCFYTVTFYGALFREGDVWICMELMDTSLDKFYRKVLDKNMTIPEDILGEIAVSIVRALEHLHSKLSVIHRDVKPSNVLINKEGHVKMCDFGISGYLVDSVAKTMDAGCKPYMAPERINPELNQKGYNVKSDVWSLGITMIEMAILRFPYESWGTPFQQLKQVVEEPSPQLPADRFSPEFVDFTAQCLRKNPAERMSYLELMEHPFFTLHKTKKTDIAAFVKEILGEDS
inactive: [1] 0.048 | [2] 0.061 | [3] 0.03 | [4] -0.063 | [5] 0.03 | [6] -0.037 | [7] 0.119 | [8] -0.006 | [9] 0.129 | [10] 0.03 | [11] -0.041 | [12] 0.095 | [13] 0.012 | [14] -0.008 | [15] -0.15 | [16] 0.019 | [17] -0.095 | [18] 0.021 | [19] 0.123 | [20] 0.114

MRPL12 (UniProt P52815)
inactive: [1] 0.046 | [2] -0.02 | [3] -0.013 | [4] 0.041 | [5] -0.015 | [6] -0.015 | [7] 0.014 | [8] -0.007 | [9] 0.077 | [10] -0.029 | [11] 0.082 | [12] -0.05 | [13] 0.006 | [14] -0.013 | [15] -0.029 | [16] -0.042 | [17] 0 | [18] 0.026 | [19] 0.012 | [20] 0.076
